{
  "source": "PubChem BioAssay (Tox21)",
  "note": "Inconclusive results are not listed. The source made the active and inactive calls. Calls come from the whole dose curve; as a rule, active = well fitted activation curve with a large enough effect in the signal ratio in the repeat runs (not every such curve was filed as active); inconclusive = weak or mixed curves, or effect the other way; inactive = flat fitted curve, though single readings scatter; the % refers to the signal ratio. % is set by controls: 0 for no effect and ±100 for the full control effect.",
  "data": [
    {"target": "Bile acid receptor (Homo sapiens) (UniProt Q96RI1)", "sequence (Q96RI1 whole entry, looked up)": "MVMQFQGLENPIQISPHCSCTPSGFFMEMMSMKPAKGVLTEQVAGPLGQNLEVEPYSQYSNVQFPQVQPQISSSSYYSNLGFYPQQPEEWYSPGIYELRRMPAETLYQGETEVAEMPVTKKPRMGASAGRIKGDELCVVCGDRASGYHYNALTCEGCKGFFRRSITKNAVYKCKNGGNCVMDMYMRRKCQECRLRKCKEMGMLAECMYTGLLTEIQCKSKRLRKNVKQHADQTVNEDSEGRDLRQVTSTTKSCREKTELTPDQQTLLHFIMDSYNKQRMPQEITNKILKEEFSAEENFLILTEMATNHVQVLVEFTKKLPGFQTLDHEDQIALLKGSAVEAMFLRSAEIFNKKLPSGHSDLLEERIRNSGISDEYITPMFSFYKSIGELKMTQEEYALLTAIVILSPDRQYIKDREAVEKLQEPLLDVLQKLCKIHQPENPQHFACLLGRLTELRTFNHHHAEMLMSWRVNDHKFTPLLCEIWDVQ", "assay": "qHTS assay to identify small molecule agonists of the farnesoid-X-receptor (FXR) signaling pathway (AID 743220)", "details": "HEK293T FXR-UAS-bla, beta-lactamase FRET ratio, 16 h; series mostly up to 62.6 µM; activation: at the top concentration", "how_it_was_run": "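Beta-lactamase reporter under UAS control in GeneBLAzer FXR HEK 293T cells (5000/well) measured with LiveBLAzer FRET substrate after 2 h at room temperature. Compound exposure lasted 16 h at 37C.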", "values": [
      {"smiles": "O=C1c2ccccc2C(=O)N1CCl", "activation": "-2.55% (inactive)"},
      {"smiles": "O=C(CCNNC(=O)c1ccncc1)NCc1ccccc1", "activation": "-1.42% (inactive)"},
      {"smiles": "Cc1cccc2nccnc12", "activation": "-0.731% (inactive)"},
      {"smiles": "OC[C@H](Cc1cccc(O)c1)[C@H](CO)Cc1cccc(O)c1", "activation": "0.749% [at 81.1 µM] (inactive)"},
      {"smiles": "COC(=O)c1ccccc1C(=O)c1ccc(OCCN2CCCCC2)cc1", "activation": "-1.89% (inactive)"},
      {"smiles": "O=C(O)c1cc(Br)c(O)c(Br)c1", "activation": "-3.2% (inactive)"},
      {"smiles": "O=C(O)c1cc(Cl)cc([N+](=O)[O-])c1Cl", "activation": "-2.08% (inactive)"},
      {"smiles": "CC1=C(C(=O)O)N2C(=O)[C@@H](NC(=O)[C@H](N)c3ccc(O)cc3)[C@H]2SC1", "activation": "-1.65% (inactive)"},
      {"smiles": "NC(CO)C(=O)NNCc1ccc(O)c(O)c1O", "note": "(centres undefined)", "activation": "-1.4% (inactive)"},
      {"smiles": "COc1nccnc1NS(=O)(=O)c1ccc(N)cc1", "activation": "-0.276% (inactive)"},
      {"smiles": "CN(CCOc1ccc(NS(C)(=O)=O)cc1)CCc1ccc(NS(C)(=O)=O)cc1", "activation": "-0.169% (inactive)"},
      {"smiles": "CC(C)OC(=O)CCCCC(=O)OC(C)C", "activation": "-1.8% (inactive)"},
      {"smiles": "N[C@@H](CCC(=O)Nc1ccc([N+](=O)[O-])cc1)C(=O)O", "activation": "2.92% (inactive)"},
      {"smiles": "NNc1nnc(NN)c2ccccc12", "activation": "-1.73% (inactive)"}
    ]}
  ]
}
